Test results reported in PubChem BioAssay.
For some of these results: Results with a measured potency or affinity are listed apart. Results filed as inconclusive are left out. The list shows a part of the results. Calls of active or inactive are those of the source.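 How the source made its calls, unless noted: active means signal-lowering compounds whose fitted half-maximal concentration is at or below twice the top tested dose in every run; inconclusive means runs disagree, flat 30 to 70% inhibition, or poor curve fit; inactive means the rest.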

Test: small-molecule DNA binding by polarization – biochemical, fluorescence polarization, cherry-pick, counter-screen for EWS/Fli inhibitor project, dose response (AID 720586;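 active means fitted curve reaches a 35% signal fall AC35 below twice the sample's top valid tested dose, actives reach about 48 µM in these data; inactive means the rest, including activity in the rising direction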;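 further: lower polarization ratio signals compound binding to DNA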)
Details: salmon sperm DNA acridine orange fluorescence polarization; series mostly up to 68 µM

| SMILES | AC35 |
| --- | --- |
| COc1ccc(OC)c(Cc2cnc3nc(N)nc(N)c3c2C)c1 | inactive |
| Cc1ccc(S(=O)(=O)Nc2ccc3c(c2)C(=O)N([C@@H](C)CO)C[C@@H](C)[C@@H](CN(C)Cc2ccc(C(=O)Nc4ccccc4N)cc2)O3)cc1 | inactive |
| C[C@H]1CN([C@@H](C)CO)C(=O)Cc2cc(NC(=O)C3CC3)ccc2O[C@H]1CN(C)S(=O)(=O)c1ccc(Cl)cc1 | inactive |
| C[C@H](CO)N1C[C@H](C)[C@H](CN(C)Cc2ccc(C(F)(F)F)cc2)Oc2ccc(NC(=O)CCCCCC(=O)Nc3ccccc3N)cc2CC1=O | inactive |
| CCC(C)Cn1c(O)cc2nn(-c3nc4ccccc4s3)c(=O)c-2c1C (stereo not drawn) | 48.3 µM (active) |
| COc1ccc(Nc2ncnc3ccc(Br)cc23)c(OC)c1 | inactive |
| C[C@@H]1CN([C@@H](C)CO)C(=O)c2cc(NS(=O)(=O)c3ccccc3)ccc2O[C@@H]1CN(C)Cc1ccc(C(=O)Nc2ccccc2N)cc1 | inactive |

Test: CMV-driven luciferase expression suppression in HEK293 – cell-based, luminescence, dry powder, counter-screen for Pax8 inhibitor project, dose response (AID 743020);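 further: HEK293 cells stably expressing the CMV luciferase reporter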
Details: HEK293 CMV-luciferase reporter, SteadyGlo luminescence, 24 h; series mostly up to 35 µM

| SMILES | outcome |
| --- | --- |
| COc1cccc(-c2ccc3c(c2)[C@H]2[C@H](CCN2S(=O)(=O)c2ccccc2F)[C@@H](CO)N3)c1 | inactive |
| O=C(Nc1cccc(F)c1)N1CCCCN2[C@H](CO)[C@@H](c3ccc(C#Cc4ccccc4)cc3)[C@H]2C1 | inactive |
| COc1ccc(S(=O)(=O)Nc2ccc3c(c2)C(=O)N([C@@H](C)CO)C[C@H](C)[C@@H](CN(C)C(=O)Nc2ccc(F)cc2)OCCCC[C@H](C)O3)cc1 | inactive |
| C[C@@H]1CCCCO[C@H](CN(C)S(=O)(=O)c2ccc(F)cc2)[C@H](C)CN([C@@H](C)CO)C(=O)c2cc(NS(=O)(=O)c3ccc(Cl)cc3)ccc2O1 | inactive |
| CCCC#Cc1ccc([C@@H]2[C@@H](C#N)N(C(=O)C3CCCCC3)[C@H]2CO)cc1 | inactive |
| C[C@H]1CCCCO[C@H](CN(C)C(=O)Nc2cccc3ccccc23)[C@@H](C)CN([C@@H](C)CO)C(=O)c2cc(NS(=O)(=O)c3ccc(Cl)cc3)ccc2O1 | inactive |
| C[C@@H]1CN([C@@H](C)CO)S(=O)(=O)c2ccc(C#Cc3ccncc3)cc2O[C@H]1CN(C)C(=O)Nc1ccc2c(c1)OCO2 | inactive |
| COc1ccccc1C#Cc1ccc2c(c1)O[C@@H](CN(C)Cc1ccncc1)[C@H](C)CN([C@@H](C)CO)S2(=O)=O | inactive |
| C[C@H]1CN([C@@H](C)CO)C(=O)Cc2cc(NC(=O)NC3CCCCC3)ccc2O[C@@H]1CN(C)Cc1ccc(-c2ccccc2)cc1 | inactive |
| C[C@@H]1CCCCO[C@H](CN(C)C(=O)Nc2cccc3ccccc23)[C@H](C)CN([C@@H](C)CO)C(=O)c2cc(NS(=O)(=O)c3ccc(Cl)cc3)ccc2O1 | inactive |
| C[C@@H]1CCCCO[C@@H](CN(C)Cc2ccc(Cl)c(Cl)c2)[C@@H](C)CN([C@@H](C)CO)C(=O)c2cc(NC(=O)Nc3ccccc3)ccc2O1 | inactive |
| Cc1cccc(-c2ccc(C3[C@@H]4CN(C(=O)Nc5ccc(C(F)(F)F)cc5)C[C@H]3N4)cc2)c1 (stereo partly drawn) | inactive |
| C[C@H](CO)N1C[C@H](C)[C@@H](CN(C)S(=O)(=O)c2ccc(-c3ccccc3)cc2)OCc2cn(nn2)CCCC1=O | inactive |
| C[C@@H]1CN([C@@H](C)CO)C(=O)Cc2cc(NC(=O)CCCCCC(=O)Nc3ccccc3N)ccc2O[C@@H]1CN(C)Cc1ccc(C(F)(F)F)cc1 | inactive |
| O=C(CN1C(=O)c2ccccc2S1(=O)=O)c1ccc2c(c1)OCCO2 | inactive |
| COc1ccc(CN(C)C[C@H]2OCCCC[C@H](C)Oc3ccc(NC(=O)Nc4ccc(C(F)(F)F)cc4)cc3C(=O)N([C@H](C)CO)C[C@H]2C)cc1 | inactive |
| C[C@@H]1CCCCO[C@H](CN(C)Cc2ccc(C(F)(F)F)cc2)[C@@H](C)CN([C@@H](C)CO)C(=O)c2cc(NC(=O)Cc3ccccc3)ccc2O1 | inactive |
| COc1ccccc1C#Cc1ccc2c(c1)O[C@@H](CN(C)Cc1ccncc1)[C@H](C)CN([C@H](C)CO)S2(=O)=O | inactive |
| C[C@@H]1CN([C@H](C)CO)C(=O)c2cc(NC(=O)Nc3ccccc3)ccc2O[C@@H](C)CCCCO[C@H]1CN(C)Cc1ccc(C(F)(F)F)cc1 | inactive |
| C[C@@H]1CN([C@H](C)CO)C(=O)c2cc(NS(=O)(=O)c3ccc(F)cc3)ccc2O[C@@H](C)CCCCO[C@@H]1CN(C)Cc1ccccc1 | inactive |
| COc1ccc(S(=O)(=O)N(C)C[C@@H]2OCCCC[C@H](C)Oc3ccc(NS(=O)(=O)c4ccccc4)cc3C(=O)N([C@H](C)CO)C[C@H]2C)cc1 | inactive |
